GLP1R inv ag: acts as inverse agonist at human GLP-1 receptor; actives 1.6% (n = 410,000); P43220; HEK293 GLP-1R CRE-luciferase, luminescence, 24 h; GLP-1R form is constitutively active; Potency, µM (highest dose often 38.3 µM), for inactives: at the highest dose activity change, negative = inhibition, usual class: inhibitors; further: potency means the concentration at half of the fitted maximal effect; on the % scale 0 is the no-effect control and ±100 the full control effect; nearly all actives have a fitted effect of over 55% in size
Target sequence (P43220 whole entry, looked up): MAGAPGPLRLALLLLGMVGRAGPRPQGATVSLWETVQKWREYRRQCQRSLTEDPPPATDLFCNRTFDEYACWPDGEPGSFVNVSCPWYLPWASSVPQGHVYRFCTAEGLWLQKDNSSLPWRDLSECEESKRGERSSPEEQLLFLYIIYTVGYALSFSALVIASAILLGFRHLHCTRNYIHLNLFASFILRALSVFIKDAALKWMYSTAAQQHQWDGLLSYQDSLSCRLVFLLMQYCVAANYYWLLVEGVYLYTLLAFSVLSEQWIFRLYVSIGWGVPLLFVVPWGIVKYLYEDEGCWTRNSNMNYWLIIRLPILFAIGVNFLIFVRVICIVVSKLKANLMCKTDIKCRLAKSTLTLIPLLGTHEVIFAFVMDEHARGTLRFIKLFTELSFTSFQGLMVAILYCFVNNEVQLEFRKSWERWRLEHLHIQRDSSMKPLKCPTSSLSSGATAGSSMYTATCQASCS
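Readout was luciferase luminescence, measured 12 min after detection reagent at room temperature. Beforehand, GLP-1R reporter HEK293 cells had sat 12 h, then received compounds for 24 hr at 37 deg C.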
TRPML1 blocker: human mucolipin-1 channel inhibition. Q9GZU1. activity change, negative = inhibition, % (no concentration beside the values). TRPML1-inducible cells, Ca2+ dye fluorescence, FDSS; hits give low values; inhibition of EC80 agonist-evoked calcium signal. actives 0.02% (n = 390,000); in the data active means activity change below about -50%; inconclusive means between about -30% and that limit;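 further: stimulus is agonist 54-4 at its EC80 concentration; on the % scale 0 is the no-effect control and ±100 the full control effect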
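TRPML1-DL cells, Tet-induced overnight (~16 h, 37 °C) at 1,500 cells/well, were loaded with Ca8 no-wash dye plus quencher for 45-90 min at room temperature. Compounds were pinned during FDSS kinetic reading; agonist 54-4 at EC80 (4 uM final) then added.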
TRPML1 ag: agonists of human TRPML1 channel. actives 0.12% (n = 410,000). activation, % (concentration not given with the values). TRPML1-expressing cells, Ca2+ dye fluorescence, FDSS. AID 624414; in the data active means activation above about 50%; inconclusive means mostly about 30% to 49%; further: 0% is about no effect
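In this qHTS format, compounds were pin-transferred onto Ca8-dye-loaded TRPML1-DL cells induced with Tet overnight, and intracellular Ca2+ fluorescence was recorded kinetically for 110 s after a 10 s baseline. A subsequent 4uM final 54-4 (EC80) addition followed by a second 110 s read served as the antagonist phase.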
GLP1R ag: agonists of human GLP-1 receptor; HEK293 GLP-1R CRE-luciferase, luminescence, 4-6 h; cells express a hypersensitive GLP-1R form; Potency, µM (doses to about 45.6 µM), inactives show at the highest dose activation, hits mostly activators; actives 0.007% (n = 380,000); further: potency means the concentration at half of the fitted maximal effect; % of control where 0% means no effect
GLP1R cytotox: cytotoxic in the GLP-1 receptor inverse agonist counter-screen; HEK293 cAMP-luciferase reporter cells, luminescence, 24 h; actives 0.13% (n = 410,000); Potency, µM (series often up to 38.3 µM), without a hit: at the highest dose activity change, negative = inhibition, actives largely listed as inhibitors;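 further: loss of luciferase light is scored as toxicity; potency means the concentration at half of the fitted maximal effect; on the % scale 0 is the no-effect control and ±100 the full control effect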
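Step one: seed cells (200 cells/uL, DMEM with 10% Nu serum, 1% pen-strep). Step two: 12-hour incubation at 37 deg C. Step three: pin 23 nL compound, incubate 24 hr. Step four: add luciferase reagent, read luminescence 12 min later.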
Starred values were filed as active, the others as inactive. Shown are actives, neighbours in structure and some others; about 1.8% of the full set was active somewhere. Unless noted, the call rests on the fitted dose curve; in most records, active means well fitted curve in the direction sought with a large enough effect; inconclusive means small, poorly fitted or top-dose-only effect, or another doubt; inactive means no such curve, though single readings can be large; an effect the other way counts as inactive or inconclusive.

What do the screens show for `COc1ccc2c(C)c(CCC(=O)NCc3cccc(Cl)c3)c(=O)oc2c1`?
GLP1R inv ag: 1.2%; TRPML1 blocker: 20.4; TRPML1 ag: -1.1; GLP1R cytotox: -11.4%

What do the screens show for `COc1cc(/C=C/c2nc(C#N)c(N3CCN(C)CC3)o2)cc(OC)c1OC`?
GLP1R inv ag: 0.2%; TRPML1 blocker: 0.4; TRPML1 ag: 0.0; GLP1R cytotox: 11.0%

How did CC1CCc2c(C(=O)OCC(=O)Nc3cccc(S(=O)(=O)N4CCCCCC4)c3)csc2C1 (configuration not stated) do in these assays?
GLP1R inv ag: 2.51µM*; TRPML1 blocker: 43.0; TRPML1 ag: 0.3; GLP1R ag: -3.1%; GLP1R cytotox: -2.3%

What do the screens show for `Cc1ccc(NC(=O)C2CCCN(c3nnc(C)c4c(C)n(-c5ccccc5)nc34)C2)c(Cl)c1` (configuration not stated)?
GLP1R inv ag: 4.9%; TRPML1 blocker: 15.4; TRPML1 ag: 1.3; GLP1R cytotox: -8.1%

Results for O=[N+]([O-])c1ccc(-c2cnc(SCc3ccccc3Cl)[nH]2)cc1 ?
GLP1R inv ag: 10µM*; TRPML1 blocker: -12.5; TRPML1 ag: 0.1; GLP1R ag: -6.8%; GLP1R cytotox: -6.7%

What do the screens show for `CC(=O)Nc1nc(-c2ccc3c(c2)CCN3C(=O)C2CC2)c(C)s1`?
GLP1R inv ag: 0.631µM*; TRPML1 blocker: 4.4; TRPML1 ag: 1.5; GLP1R ag: 16.6%; GLP1R cytotox: 16.3%

Results for CCOc1ccc(N(CC(=O)NC2CC3CCC2C3)S(=O)(=O)c2ccc(C)cc2)cc1 (configuration not stated) ?
GLP1R inv ag: 7.94µM*; TRPML1 blocker: 14.3; TRPML1 ag: 2.0; GLP1R ag: -3.5%; GLP1R cytotox: 0.7%

Results for COCCOC(=O)C1=C(C)NC(C)=C(C(=O)OC/C=C/c2ccccc2)C1c1cccc([N+](=O)[O-])c1 (configuration not stated) ?
GLP1R ag: 2.8%

How did O=C(Cn1nc(-c2ccccc2)c2cnc3ccccc3c21)Nc1ccccc1 do in these assays?
GLP1R inv ag: 14.9%; TRPML1 blocker: inconclusive; TRPML1 ag: -0.5; GLP1R cytotox: -2.4%

What do the screens show for `COc1ccc(OCC(=O)Nc2c(C(=O)N(CCN(C)C)Cc3ccco3)oc3ccccc23)cc1`?
GLP1R inv ag: 7.94µM*; TRPML1 blocker: -15.3; TRPML1 ag: -0.8; GLP1R ag: 5.4%; GLP1R cytotox: 10.3%

How did COc1cc(NC(=O)CCN2CCN(C/C=C/c3ccccc3)CC2)cc(OC)c1 do in these assays?
GLP1R inv ag: 10µM*; TRPML1 blocker: -5.0; TRPML1 ag: -1.1; GLP1R ag: 13.6%; GLP1R cytotox: -18.5%

How did O=C(NCc1nc(-c2ccc(C(F)(F)F)cc2)no1)c1cccs1 do in these assays?
GLP1R inv ag: 10µM*; TRPML1 blocker: -12.5; TRPML1 ag: 0.3; GLP1R ag: -0.8%; GLP1R cytotox: -20.2%

What do the screens show for `CC(NCCCOc1cccc2ccccc12)c1ccccc1` (configuration not stated)?
GLP1R inv ag: 8.91µM*; TRPML1 blocker: -9.3; TRPML1 ag: -0.6; GLP1R ag: -1.2%; GLP1R cytotox: inconclusive

Results for CC(=O)Nc1nc2cc3c(cc2s1)OCO3 ?
GLP1R inv ag: -2.8%; TRPML1 blocker: -3.6; TRPML1 ag: -0.1; GLP1R ag: 3.5%; GLP1R cytotox: 8.2%

How did COc1ccc(C(=O)c2c(C(F)(F)F)oc3c2C(=O)c2ccccc2C3=O)cc1 do in these assays?
GLP1R inv ag: 7.08µM*; TRPML1 blocker: 19.9; TRPML1 ag: 2.1; GLP1R ag: -33.6%; GLP1R cytotox: -17.5%

Results for CCc1ccc(/C=C2/Sc3ccccc3N(CC(=O)NCCCN3CCOCC3)C2=O)cc1 ?
GLP1R inv ag: 8.91µM*; TRPML1 blocker: 3.4; TRPML1 ag: 1.4; GLP1R ag: -3.5%; GLP1R cytotox: -9.8%

How did COc1ccc(CCn2c(N)cc(=O)[nH]c2=S)cc1OC do in these assays?
GLP1R inv ag: 203.8%; TRPML1 blocker: -3.4; TRPML1 ag: -0.4; GLP1R ag: 10µM*; GLP1R cytotox: -2.5%

Results for COc1ccc(S(=O)(=O)Nc2cccc(S(=O)(=O)N3CCCCCC3)c2)cc1 ?
GLP1R inv ag: inconclusive; TRPML1 blocker: -9.6; TRPML1 ag: 0.6; GLP1R ag: -1.2%; GLP1R cytotox: 9.9%

How did Cc1ccccc1C(NC(=O)C1CCN(Cc2ccc(Oc3ccccc3)cc2)CC1)c1ccsc1 (configuration not stated) do in these assays?
GLP1R inv ag: inconclusive; TRPML1 ag: 0.8; GLP1R ag: -8.1%; GLP1R cytotox: -7.7%

How did CC(=O)n1cc(N(C(=O)CCl)c2ccc([N+](=O)[O-])cc2)c2ccccc21 do in these assays?
GLP1R inv ag: inconclusive; TRPML1 blocker: 7.6; TRPML1 ag: 1.0; GLP1R ag: -1.2%; GLP1R cytotox: inconclusive

What do the screens show for `CCC(=O)N1CCc2cc(Br)cc(S(=O)(=O)CCC(=O)N3CCN(c4ccccc4OC)CC3)c21`?
GLP1R inv ag: 3.6%; TRPML1 blocker: -10.7; TRPML1 ag: -0.8; GLP1R cytotox: 5.4%

What do the screens show for `Cc1cc(C)cc(Nc2cc(C(=O)NCCCN(Cc3ccccc3)C(C)C)c3ccccc3n2)c1`?
GLP1R inv ag: 5.62µM*; TRPML1 blocker: -11.7; TRPML1 ag: 0.5; GLP1R cytotox: inconclusive

What do the screens show for `CN(CC(=O)Nc1cccc(F)c1)C(=O)c1ccc(C(=O)c2ccccc2)cc1`?
GLP1R inv ag: inconclusive; TRPML1 blocker: 2.5; TRPML1 ag: 0.3; GLP1R ag: 4.5%; GLP1R cytotox: -12.3%

What do the screens show for `O=C(CN1C(=O)c2ccccc2C1=O)N1CCCCC1`?
GLP1R inv ag: 37.0%; TRPML1 blocker: 3.0; TRPML1 ag: -1.1; GLP1R ag: -9.9%; GLP1R cytotox: 6.4%

What do the screens show for `O=C(NC1CCCC1)C(c1ccccc1F)N(C(=O)c1ccco1)C1CCCC1` (configuration not stated)?
GLP1R inv ag: inconclusive; TRPML1 blocker: 1.3; TRPML1 ag: 0.0; GLP1R ag: -8.7%; GLP1R cytotox: -15.5%

How did Cc1cnc2ccccc2c1/C=C/c1ccc(N(C)C)cc1 do in these assays?
TRPML1 ag: -0.5

Results for CCOC(=O)c1ccc(N=c2sc(C(=O)OC)cc(=O)n2Cc2ccco2)cc1 ?
GLP1R inv ag: 4.47µM*; TRPML1 blocker: -4.6; TRPML1 ag: -0.1; GLP1R ag: 6.5%; GLP1R cytotox: inconclusive

How did Cc1nc(SCC(=O)CC(=O)OC(C)C)c(C#N)c(C)c1C do in these assays?
GLP1R inv ag: 0.5%; TRPML1 blocker: -1.0; TRPML1 ag: 71.2*; GLP1R ag: -0.5%; GLP1R cytotox: 2.4%

How did COCc1cc(C)nc2sc(C(=O)NN)c(-n3cccc3)c12 do in these assays?
GLP1R inv ag: 13.1%; TRPML1 blocker: 8.0; TRPML1 ag: -0.6; GLP1R ag: -0.1%; GLP1R cytotox: 20.2%

Screening results (PubChem)
